About 79,000 compounds went through this panel and 15% of them were active in at least one assay; those are over-represented in the sample as a whole. Calls of active or inactive are those of the source. No stated cut-off is given here; in the data, active means growth inhibition above about 70%; inactive means the rest.

The nature of this test: NCI Yeast Anticancer Drug Screen. Data for the rad50 strain (AID 155).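 Further: 0% = growth of vehicle-only cultures of the same strain.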 The note with it: S. cerevisiae rad50 strain growth inhibition; at 50.0 µM; active compounds read high. The method in brief: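 Inhibition values express reduced yeast growth in compound-treated cultures relative to vehicle-treated controls.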
As to `CN(C)c1ncnc2c1cnn2-c1ccc(Cl)cc1`, the growth inhibition is -6.15% (inactive).

As for `CCCCC(CC)(CC(=O)O)CC(=O)O`, the growth inhibition is 10.4% (inactive).

As for `CN1C(=O)c2ccccc2N(C)C(=O)c2ccccc21`, the growth inhibition is 0.9% (inactive).

Consider `Cc1ccccc1NC=O`, for which the growth inhibition was -26% (inactive).

For `Cc1ccc(C(=O)Nc2ccc([N+](=O)[O-])cc2)cc1`, the growth inhibition was 4.2% (inactive).

With `O=P(O)(CP(=O)(c1ccccc1)c1ccccc1)c1ccccc1`, the growth inhibition is 15.3% (inactive).

Consider `CC(C)(O)CCC(O)C(C)(O)C1CCC2(O)C3=CC(=O)C4(O)CC(O)C(O)CC4(C)C3CCC12C` (configuration not stated) (tested in a mixture with another compound), for which the growth inhibition was -5.3% (inactive).

Turning to `O=C(O)/C=C\C(=O)Nc1ccc(S(=O)(=O)Nc2nccs2)cc1`, the growth inhibition is -0.8% (inactive).

As for `O=C(O)/C=C/C(=O)Nc1cc2c(cc1Br)-c1ccccc1C2O` (configuration not stated), the growth inhibition was -2.75% (inactive).

In the case of `CC(C)CC(NC(=O)CN)C(=O)O` (configuration not stated), the growth inhibition was -1.85% (inactive).

In the case of `NNC(=O)/C(=C/c1cccc([N+](=O)[O-])c1)NC(=O)c1ccccc1`, the growth inhibition is -41.4% (inactive).

As for `Cc1cccc[n+]1CC(=O)c1ccccc1[N+](=O)[O-]`, the growth inhibition is -5% (inactive).

On to `O=c1[nH]c(Nc2ccccc2)nc2c1ncn2CC(O)CSCCO` (configuration not stated), for which the growth inhibition is 16.1% (inactive).

As for `CC(=O)NC(Cc1ccc(O)cc1)C(=O)O` (configuration not stated), the growth inhibition is 10.8% (inactive).

Regarding `O=[N+]([O-])c1ccc(NN=C2CCCCCC2)c([N+](=O)[O-])c1`, the growth inhibition was 5.95% (inactive).

Take `CCC(C)C(NCc1ccccc1)C(=O)O` (configuration not stated): the growth inhibition was -8.75% (inactive).

For `COc1ccc(/C=N/NC(=O)c2ccccc2OC)cc1`, the growth inhibition was 1.85% (inactive).

For the origin of these results see PubChem BioAssay (NCI).
